Experimental data as given in the supplement of paper PMC12282887.
± gives the standard deviation of the averaged measurements.

Assays:
Experiment in all cases: promoter activity interaction Z-score (Lux/OD deviation from empty-vector control); higher = stronger promoter induction by the compound
[1] = test system: E. coli BW25113 acrABp lux reporter
Method in brief: (§1)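 Low-copy luxCDABE promoter reporters were carried by E. coli BW25113, either wild type or lacking one of three genes, grown in 40 µl LB Lennox in 384-well plates at 37°C. Each compound was run at four 1:2 dilutions in biological duplicates, with OD600 and luminescence read every 30 min for 12 h. Integration used 0–8 h for wild type and 1–9 h for deletion strains, and wells under 10% of the median growth value were removed. Luminescence normalised to growth was fitted against a control, and the Z-transformed residual is the score.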

[2] = test system: E. coli BW25113 marRABp lux reporter
Method in brief: as §1

[3] = test system: E. coli BW25113 micFp lux reporter
Method in brief: as §1

[4] = test system: E. coli BW25113 ompFp lux reporter
Method in brief: as §1

[5] = test system: E. coli BW25113 robp lux reporter
Method in brief: as §1

[6] = test system: E. coli BW25113 soxSp lux reporter
Method in brief: as §1

[7] = test system: E. coli BW25113 tolCp lux reporter
Method in brief: as §1

[8] = 0.47 µg/ml, genetic background: wild type
[9] = 0.47 µg/ml, genetic background: ΔmarA
[10] = 0.47 µg/ml, genetic background: Δrob
[11] = 0.47 µg/ml, genetic background: ΔsoxS
[12] = 0.93 µg/ml, genetic background: wild type
[13] = 0.93 µg/ml, genetic background: ΔmarA
[14] = 0.93 µg/ml, genetic background: Δrob
[15] = 0.93 µg/ml, genetic background: ΔsoxS
[16] = 1.9 µg/ml, genetic background: wild type
[17] = 1.9 µg/ml, genetic background: ΔmarA
[18] = 1.9 µg/ml, genetic background: Δrob
[19] = 1.9 µg/ml, genetic background: ΔsoxS
[20] = 3.7 µg/ml, genetic background: wild type
[21] = 3.7 µg/ml, genetic background: ΔmarA
[22] = 3.7 µg/ml, genetic background: Δrob
[23] = 3.7 µg/ml, genetic background: ΔsoxS

CC1(C)S[C@@H]2[C@H](NC(=O)Cc3ccccc3)C(=O)N2[C@H]1C(=O)O [Penicillin G]
promoter activity interaction Z-score [1, 8]: -0.119 ± 0.09 | promoter activity interaction Z-score [1, 9]: -0.131 ± 0.52 | promoter activity interaction Z-score [1, 10]: 0.0104 ± 0.26 | promoter activity interaction Z-score [1, 11]: 0.211 ± 0.039 | promoter activity interaction Z-score [1, 12]: -0.14 ± 0.13 | promoter activity interaction Z-score [1, 13]: 0.592 ± 0.63 | promoter activity interaction Z-score [1, 14]: 0.28 ± 0.04 | promoter activity interaction Z-score [1, 15]: 0.575 ± 0.16 | promoter activity interaction Z-score [1, 16]: -0.0936 ± 0.033 | promoter activity interaction Z-score [1, 17]: 0.128 ± 0.61 | promoter activity interaction Z-score [1, 18]: -0.00373 ± 0.015 | promoter activity interaction Z-score [1, 19]: 0.229 ± 0.28 | promoter activity interaction Z-score [1, 20]: 0.0671 ± 0.041 | promoter activity interaction Z-score [1, 21]: 0.328 ± 0.92 | promoter activity interaction Z-score [1, 22]: 0.156 ± 0.023 | promoter activity interaction Z-score [1, 23]: 0.14 ± 0.13 | promoter activity interaction Z-score [2, 8]: -0.0595 ± 0.01 | promoter activity interaction Z-score [2, 9]: -0.219 ± 0.31 | promoter activity interaction Z-score [2, 10]: -0.0723 ± 0.22 | promoter activity interaction Z-score [2, 11]: 0.0424 ± 0.095 | promoter activity interaction Z-score [2, 12]: 0.124 ± 0.25 | promoter activity interaction Z-score [2, 13]: -0.178 ± 0.24 | promoter activity interaction Z-score [2, 14]: -0.0814 ± 0.19 | promoter activity interaction Z-score [2, 15]: 0.103 ± 0.11 | promoter activity interaction Z-score [2, 16]: -0.36 ± 0.024 | promoter activity interaction Z-score [2, 17]: -0.244 ± 0.026 | promoter activity interaction Z-score [2, 18]: -0.221 ± 0.14 | promoter activity interaction Z-score [2, 19]: 0.0691 ± 0.16 | promoter activity interaction Z-score [2, 20]: -0.195 ± 0.22 | promoter activity interaction Z-score [2, 21]: -0.122 ± 0.053 | promoter activity interaction Z-score [2, 22]: 0.035 ± 0.11 | promoter activity interaction Z-score [2, 23]: -0.0494 ± 0.053 | promoter activity interaction Z-score [3, 8]: -0.185 ± 0.12 | promoter activity interaction Z-score [3, 9]: -0.107 ± 0.0057 | promoter activity interaction Z-score [3, 10]: -0.126 ± 0.1 | promoter activity interaction Z-score [3, 11]: -0.069 ± 0.047 | promoter activity interaction Z-score [3, 12]: -0.247 ± 0.14 | promoter activity interaction Z-score [3, 13]: -0.0395 ± 0.093 | promoter activity interaction Z-score [3, 14]: -0.135 ± 0.1 | promoter activity interaction Z-score [3, 15]: 0.069 ± 0.064 | promoter activity interaction Z-score [3, 16]: -0.228 ± 0.13 | promoter activity interaction Z-score [3, 17]: 0.0369 ± 0.038 | promoter activity interaction Z-score [3, 18]: -0.142 ± 0.026 | promoter activity interaction Z-score [3, 19]: 0.21 ± 0.0048 | promoter activity interaction Z-score [3, 20]: -0.333 ± 0.01 | promoter activity interaction Z-score [3, 21]: -0.118 ± 0.043 | promoter activity interaction Z-score [3, 22]: -0.11 ± 0.08 | promoter activity interaction Z-score [3, 23]: -0.156 ± 0.19 | promoter activity interaction Z-score [4, 8]: 0.195 ± 0.027 | promoter activity interaction Z-score [4, 9]: -0.0479 ± 0.074 | promoter activity interaction Z-score [4, 10]: -0.032 ± 0.25 | promoter activity interaction Z-score [4, 11]: 0.447 ± 0.11 | promoter activity interaction Z-score [4, 12]: 0.206 ± 0.52 | promoter activity interaction Z-score [4, 13]: 0.589 ± 0.67 | promoter activity interaction Z-score [4, 14]: 0.432 ± 0.096 | promoter activity interaction Z-score [4, 15]: 0.381 ± 0.3 | promoter activity interaction Z-score [4, 16]: -0.392 ± 0.093 | promoter activity interaction Z-score [4, 17]: 0.0358 ± 0.0037 | promoter activity interaction Z-score [4, 18]: 0.00513 ± 0.15 | promoter activity interaction Z-score [4, 19]: 0.64 ± 0.076 | promoter activity interaction Z-score [4, 20]: 0.719 ± 0.27 | promoter activity interaction Z-score [4, 21]: 1.16 ± 0.19 | promoter activity interaction Z-score [4, 22]: 1.35 ± 0.66 | promoter activity interaction Z-score [4, 23]: 1.7 ± 0.7 | promoter activity interaction Z-score [5, 8]: 0.349 ± 0.073 | promoter activity interaction Z-score [5, 9]: -0.4 ± 0.07 | promoter activity interaction Z-score [5, 10]: 0.363 ± 0.43 | promoter activity interaction Z-score [5, 11]: 0.277 ± 0.35 | promoter activity interaction Z-score [5, 12]: 0.428 ± 0.22 | promoter activity interaction Z-score [5, 13]: 0.187 ± 0.37 | promoter activity interaction Z-score [5, 14]: 0.468 ± 0.14 | promoter activity interaction Z-score [5, 15]: 1.15 ± 0.22 | promoter activity interaction Z-score [5, 16]: 0.165 ± 0.58 | promoter activity interaction Z-score [5, 17]: 0.313 ± 0.31 | promoter activity interaction Z-score [5, 18]: 0.501 ± 0.075 | promoter activity interaction Z-score [5, 19]: 1.21 ± 0.031 | promoter activity interaction Z-score [5, 20]: -0.01 ± 0.15 | promoter activity interaction Z-score [5, 21]: -0.105 ± 0.66 | promoter activity interaction Z-score [5, 22]: 0.319 ± 0.12 | promoter activity interaction Z-score [5, 23]: 0.575 ± 0.42 | promoter activity interaction Z-score [6, 8]: -0.0325 ± 0.0094 | promoter activity interaction Z-score [6, 9]: -0.123 ± 0.17 | promoter activity interaction Z-score [6, 10]: -0.201 ± 0.0035 | promoter activity interaction Z-score [6, 11]: 0.0709 ± 0.024 | promoter activity interaction Z-score [6, 12]: -0.167 ± 0.16 | promoter activity interaction Z-score [6, 13]: 0.103 ± 0.074 | promoter activity interaction Z-score [6, 14]: -0.163 ± 0.14 | promoter activity interaction Z-score [6, 15]: 0.0504 ± 0.19 | promoter activity interaction Z-score [6, 16]: -0.132 ± 0.13 | promoter activity interaction Z-score [6, 17]: -0.0824 ± 0.12 | promoter activity interaction Z-score [6, 18]: -0.0996 ± 0.047 | promoter activity interaction Z-score [6, 19]: 0.084 ± 0.14 | promoter activity interaction Z-score [6, 20]: -0.201 ± 0.12 | promoter activity interaction Z-score [6, 21]: 0.0156 ± 0.13 | promoter activity interaction Z-score [6, 22]: -0.136 ± 0.17 | promoter activity interaction Z-score [6, 23]: -0.126 ± 0.39 | promoter activity interaction Z-score [7, 8]: -0.848 ± 1 | promoter activity interaction Z-score [7, 9]: -0.0171 ± 0.012 | promoter activity interaction Z-score [7, 10]: 0.219 ± 0.5 | promoter activity interaction Z-score [7, 11]: 0.375 ± 0.55 | promoter activity interaction Z-score [7, 12]: -0.35 ± 0.54 | promoter activity interaction Z-score [7, 13]: -0.485 ± 0.89 | promoter activity interaction Z-score [7, 14]: -0.163 ± 0.37 | promoter activity interaction Z-score [7, 15]: 0.352 ± 0.23 | promoter activity interaction Z-score [7, 16]: -0.309 ± 1 | promoter activity interaction Z-score [7, 17]: -0.171 ± 0.9 | promoter activity interaction Z-score [7, 18]: -0.0507 ± 1.1 | promoter activity interaction Z-score [7, 19]: 0.284 ± 0.24 | promoter activity interaction Z-score [7, 20]: -0.124 ± 0.38 | promoter activity interaction Z-score [7, 21]: -0.297 ± 0.25 | promoter activity interaction Z-score [7, 22]: -0.675 ± 1.1 | promoter activity interaction Z-score [7, 23]: 0.109 ± 0.61
